Assay outcomes (PubChem BioAssay)
NS1 function inh = inhibitors of influenza NS1 protein function; Potency, µM (highest dose often 46.1 µM), without a hit: at the top dose activity, positive = more growth; 270,000 compounds, 0.4% hits; calls by dose curve; further: potency means the concentration at half of the fitted maximal effect; actives are rising curves; nearly all actives have a fitted effect of over 50% in size
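Recovery from NS1-induced slow growth read by OD600 in budding yeast switched to galactose assay medium (pH 6.0, -URA) at 1:100 dilution. Compound 23 nl per well; the matching strain lacking NS1 serves as control.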
LmPK inhibitor = blocks Leishmania mexicana pyruvate kinase activity. 290,000 compounds, 0.37% hits. Potency, µM (titrated, usually from 57.5 µM), for inactives: at the highest dose activity change, negative = inhibition, actives largely listed as inhibitors. Q27686. AID 1721. purified LmPK, Kinase-Glo ATP luminescence, 1 h; further: potency means the concentration at half of the fitted maximal effect; on the % scale 0 is the no-effect control and ±100 the full control effect
Target sequence (Q27686 whole entry, looked up): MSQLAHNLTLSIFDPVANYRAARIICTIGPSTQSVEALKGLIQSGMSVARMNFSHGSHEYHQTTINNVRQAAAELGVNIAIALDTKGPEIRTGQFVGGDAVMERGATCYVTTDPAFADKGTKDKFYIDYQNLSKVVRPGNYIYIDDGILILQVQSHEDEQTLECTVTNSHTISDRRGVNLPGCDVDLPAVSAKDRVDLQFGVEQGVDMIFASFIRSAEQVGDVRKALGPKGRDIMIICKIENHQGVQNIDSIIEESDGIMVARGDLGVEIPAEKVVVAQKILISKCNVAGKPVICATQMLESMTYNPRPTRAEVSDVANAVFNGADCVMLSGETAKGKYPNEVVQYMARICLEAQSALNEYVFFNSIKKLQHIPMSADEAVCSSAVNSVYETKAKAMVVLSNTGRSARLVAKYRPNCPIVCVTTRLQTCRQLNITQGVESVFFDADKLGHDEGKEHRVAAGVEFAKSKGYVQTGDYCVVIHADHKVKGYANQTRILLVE
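In 50 mM imidazole pH 7.2 with 7 mM MgCl2, LmPK (0.1 nM) turned over PEP (0.5 mM) and ADP (0.1 mM) for 1 h at room temperature. Luciferase read-out of ATP.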
TbPYK inhibitor = T. brucei pyruvate kinase inhibition; 410,000 compounds, 0.12% hits; Potency, µM (titrated, usually from 76.8 µM), for inactives: at the top dose activity, negative = inhibition, actives largely listed as inhibitors; AID 624173; TbPYK enzyme, Kinase-Glo Plus ATP luminescence, 45 min; further: potency means the concentration at half of the fitted maximal effect; on the % scale 0 is the no-effect control and ±100 the full control effect; nearly all actives have a fitted effect of over 50% in size
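Glycolytic pyruvate kinase of T. brucei was incubated with substrate, test compound and 130 uM ADP for 45 minutes at room temperature. Luminescent Kinase-Glo Plus signal was measured after 10 minutes.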
Cycloheximide cs = counter-screen hit for Shiga toxin inhibitors, cycloheximide; cell reporter, cycloheximide protein synthesis inhibition counterscreen; max response, %; 300,000 compounds, 12% hits; in the data active means max response mostly above about 13%, no sharp cut-off; inactive means mostly below about 14%; further: read at 38.3 µM for the half of the compounds with a filed dose; 0% is about no effect
Shiga toxin inh = inhibitors of Shiga toxin in Vero cells; Vero cells, Shiga toxin protein synthesis inhibition reporter; inhibition, % at 38.7 µM; 290,000 compounds, 9.2% hits; in the data active means inhibition mostly above about 28%, no sharp cut-off; inactive means mostly below about 43%; further: 0% is about no effect
SARS PLP yeast = SARS-CoV PLP inhibition in yeast; S. cerevisiae expressing SARS-CoV PLpro, growth rescue; Potency, µM (titrated, usually from 32.9 µM), without a hit: top-dose activity, positive = growth rescue, most hits filed as activators; 330,000 compounds, 0.19% hits; calls by dose curve; further: potency means the concentration at half of the fitted maximal effect; 0% is about no effect; nearly all actives have a fitted effect of over 55% in size
* marks the source's active call; other numbers are inactive results; ? = inconclusive; . = not tested or not shown; + = active, no number. Many of the other results were omitted from the sample, so hits are more common in it than they were. Unless noted, the call rests on the fitted dose curve; in most records, active means well fitted curve in the direction sought with a large enough effect; inconclusive means small, poorly fitted or top-dose-only effect, or another doubt; inactive means no such curve, though single readings can be large; an effect the other way counts as inactive or inconclusive.

SMILES | NS1 function inh | LmPK inhibitor | TbPYK inhibitor | Cycloheximide cs | Shiga toxin inh | SARS PLP yeast
O=C(CCc1ccccc1)NCc1ccc2c(c1)OCO2 | 5.2% | -2.6% | -5.8% | 14.0* | 19.4 | -2.9%
CCSc1c([N+](=O)[O-])c(=O)n(-c2ccccc2)c2ccccc12 | . | . | -1.1% | . | . | .
COc1ccc(-c2csc(C(NC(C)=O)c3ccccc3)n2)cc1 (centres undefined) | . | . | -7.1% | . | . | .
S=C1NC2(CCS1)Oc1ccccc1C1CC(c3ccccc3)=NN12 (centres undefined) | 2.4% | 1.8% | . | 32.8* | 70.4* | 0.3%
COc1ccc(C(NC(=O)/C=C/c2ccco2)c2ccc(OC)c(OC)c2)cc1 (centres undefined) | ? | -2.5% | -10.6% | 42.2* | 84.7* | 13.9%
CCSc1nnc(NC(=O)COc2ccccc2[N+](=O)[O-])s1 | . | -1.0% | -0.4% | 62.4* | 184.6* | 0.3%
O[C@@H](CNC[C@H](O)[C@H]1CCc2cc(F)ccc2O1)[C@@H]1CCc2cc(F)ccc2O1 | . | . | 0.0% | . | . | .
COc1ccc(C(=O)NCCN2CCC(n3c(=O)[nH]c4ccccc43)CC2)cc1F | . | . | 0.0% | . | . | .
NC(=S)N=Nc1c(O)[nH]c2ccccc12 | -8.4% | -0.7% | -4.2% | -5.0 | -1.9 | ?
CCCCNC(=S)N=Nc1c(O)[nH]c2ccccc12 | . | 5.0% | 0.6% | 16.0 | 118.3* | -11.6%
O=C(c1cc(COc2ccc(F)cc2Cl)on1)N1CCN(c2cnccn2)CC1 | -59.5% | 4.6% | -6.9% | 0.9 | 1.4 | -5.9%
Cc1ccc(CN2C(=O)C3(c4ccccc42)N(c2cccc(F)c2)C(=O)CS3(=O)=O)cc1 (centres undefined) | . | . | 0.9% | . | . | .
COCCCN(C(=O)Cc1coc2cc(C)c(C)cc12)c1c(N)n(Cc2ccccc2)c(=O)[nH]c1=O | . | . | 1.3% | . | . | 5.7%
CN(C)c1ccccc1CN1CCCN(Cc2ccccc2N(C)C)C1c1ccncc1 | -3.2% | . | . | . | . | .
O=C(c1cc2c(=O)n3ccccc3nc2s1)N1CCOCC1 | 3.5% | -11.2% | 2.1% | 22.4* | 38.5* | -1.1%
CCOCCn1c(COc2ccc(C)cc2)nc2ccccc21 | -37.3% | 2.8% | 5.3% | 37.1* | 40.2* | 3.8%
COc1ccc2c(c1)c(CC(=O)N1CCOCC1)c(C)n2C(=O)c1ccc(Cl)cc1 | -36.8% | . | . | . | . | .
Cc1ccc(-n2nc(C)c3c(C(=O)Nc4ccc(Br)c(C)c4)cc(C)nc32)cc1 | . | . | -7.0% | . | . | .
Cc1ccc(NC(=O)CN(C)S(=O)(=O)c2cnc[nH]2)cc1 | . | . | -1.3% | . | . | .
Oc1ccc(-c2csc(Nc3cccc4ccccc34)n2)cc1O | -61.7% | -16.1% | -19.3% | 8.2 | 10.8 | -2.4%
S=C(NCc1ccccc1Cl)NC1CCCC1 | -5.7% | 2.7% | -3.4% | -2.1 | 20.0 | -24.0%
N=C1SCC(=O)N1/N=C/c1ccccc1 | . | -8.2% | 5.2% | 23.6* | 53.1* | -2.2%
CC(C)(C)CC(=O)OCC(=O)[C@@]12OC(C)(C)O[C@@H]1C[C@H]1[C@@H]3CCC4=CC(=O)C=C[C@]4(C)[C@@]3(F)[C@@H](O)C[C@]12C | . | . | 5.8% | . | . | .
O=C(c1ccco1)N(CCC(c1ccccc1)c1ccco1)Cc1ccc(F)cc1 (centres undefined) | 2.9% | -2.4% | -10.7% | 21.9* | 20.2 | -21.0%
Cc1cc2nn(-c3ccccc3)nc2cc1NC(=O)c1cccs1 | -4.2% | 0.4% | -1.0% | 22.4* | + | -0.1%
SMILES | NS1 function inh | LmPK inhibitor | TbPYK inhibitor | Cycloheximide cs | Shiga toxin inh | SARS PLP yeast
Cc1c(-c2cccc(NC(=O)c3ccc(F)c(F)c3)c2)nc2ncccn12 | . | . | 0.7% | . | . | .
COc1ccccc1-c1nnc(SCC(=O)c2ccc(F)cc2)n1-c1ccccc1 | . | . | -10.1% | . | . | .
Cc1nc2ccc(NC(=O)N(C)c3ccccc3)cc2s1 | -5.1% | -10.3% | -11.7% | 39.7* | 55.0* | 5.2%
Nn1c(Nc2ccccc2)nc2sc3c(c2c1=O)CCC3 | -5.7% | 2.1% | -8.6% | 26.1* | 85.6* | -6.9%
COC(=O)Cc1ccc(NC(=S)Nc2cccc(C)n2)cc1 | -1.2% | 3.5% | -0.2% | 15.8* | 39.5 | 0.3%
Cc1[nH]n(-c2cccc(Cl)c2)c(=O)c1C=NCC(C)C | . | -2.7% | 0.9% | 42.8* | 95.5* | -11.2%
